What all share (conditions): inducer concentration 5 mM; 6 h; Cupriavidus necator H16; minimal medium + 0.4% gluconate
In assay [1] the test system is AcoR/P_H16_RS19445 acetoin biosensor (pEH052). Nature of the assay: relative induction of RFP reporter vs primary effector (background-corrected); higher = stronger activation of the biosensor. As for the experimental part:
(§1)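 C. necator H16 strains, each carrying one of 21 transcription factor/inducible promoter–mRFP biosensor plasmids, were grown in minimal medium in 96-well plates (robotic platform). Each was exposed to 46 structurally or metabolically related compounds at 5 mM at 30 °C. OD-normalised RFP fluorescence was read 6 h later and expressed as relative induction (%) = 100 × (FL compound − FL uninduced)/(FL primary inducer − FL uninduced); mean of n=4.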

The subject of assay [2] is AraC/P_araBAD L-arabinose biosensor (pEH176). The description is as above. Here is the method:
as §1

In assay [3] the test system is BenM/P_H16_RS09790 benzoate biosensor (pEH148). The description is as above. Here is the method: as §1
Assay [4] relates to FdsR/P_H16_RS03165 formate biosensor (pEH134). Described as above. Here is the method: as §1
For assay [5], the system named is GabR/P_H16_RS23655 GABA biosensor (pEH256). The description is as above. As for the experimental part:
as §1

Assay [6] concerns HpdR/P_H16_RS18295 3-hydroxypropanoate biosensor (pEH010). Described as above. As for the experimental part: as §1
Assay [7] has as its system KynR/P_H16_RS14030 L-kynurenine biosensor (pEH136). The description is as above. Here is the method:
as §1

Assay [8] has as its system NahR/P_H16_RS08125 salicylate biosensor (pEH042). The description is as above. Here is the method: as §1
Assay [9] concerns OapR/P_H16_RS01330 beta-alanine biosensor (pEH147). Described as above. Here is the method: as §1
In assay [10] the test system is PcaQ/P_H16_RS30145 3,4-dihydroxybenzoate biosensor (pEH161). The description is as above. Here is the method: as §1
Assay [11] relates to PhgR/P_H16_RS05530 phenylglyoxylate biosensor (pEH155). The description is as above. As for the experimental part:
as §1

In assay [12] the test system is PhhR/P_H16_RS18365 L-phenylalanine biosensor (pEH137). The assay is described as above. Here is the method: as §1
Assay [13] concerns SauR/P_H16_RS13695 sulfonatoacetate biosensor (pEH157). The assay is described as above. Here is the method: as §1
For assay [14], the system named is TtdR/P_H16_RS10665 tartrate biosensor (pEH083). Described as above. Here is the method: as §1
For assay [15], the system named is XdhR/P_H16_RS05055 xanthine biosensor (pEH154). Described as above. As for the experimental part: as §1
Assay [16] relates to heterologous inducible system pEH002 (rhamnose/acrylate/cumate/itaconate set). The description is as above. As for the experimental part:
as §1

Assay [17] relates to heterologous inducible system pEH020 (rhamnose/acrylate/cumate/itaconate set). The description is as above. As for the experimental part:
as §1

The subject of assay [18] is heterologous inducible system pEH040 (rhamnose/acrylate/cumate/itaconate set). The assay is described as above. Here is the method:
as §1

The test system of assay [19] is heterologous inducible system pEH086 (rhamnose/acrylate/cumate/itaconate set). The description is as above. As for the experimental part:
as §1

Assay [20] relates to AcoR/P_H16_RS19445 acetoin biosensor (pEH052). Nature of the assay: relative induction of RFP reporter vs primary effector; higher = stronger activation. Here is the method:
(§2)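 Orthogonality screen of 21 primary inducers against 21 transcription factor/inducible promoter–mRFP biosensors in C. necator H16 in minimal medium, robotic 96-well format, 5 mM inducer, 30 °C. OD-normalised RFP fluorescence was read 6 h later and expressed as relative induction (%) = 100 × (FL compound − FL uninduced)/(FL primary inducer − FL uninduced); mean of n=4. Cognate pairs (100% by definition) omitted.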

The test system of assay [21] is BadR/P_H16_RS27200 cyclohexanecarboxylate biosensor (pEH159). Described as above. Here is the method:
as §2

Assay [22] relates to BenM/P_H16_RS09790 benzoate biosensor (pEH148). The description is as above. As for the experimental part: as §2
Assay [23] relates to FdsR/P_H16_RS03165 formate biosensor (pEH134). The assay is described as above. Here is the method:
as §2

The test system of assay [24] is GabR/P_H16_RS23655 GABA biosensor (pEH256). Described as above. As for the experimental part:
as §2

Assay [25] has as its system HpdA/P_H16_RS24175 L-tyrosine biosensor (pEH158). The assay is described as above. Here is the method: as §2
The subject of assay [26] is NahR/P_H16_RS08125 salicylate biosensor (pEH042). The assay is described as above. As for the experimental part:
as §2

Assay [27] relates to OapR/P_H16_RS01330 beta-alanine biosensor (pEH147). Described as above. Here is the method: as §2
In assay [28] the test system is PcaQ/P_H16_RS30145 3,4-dihydroxybenzoate biosensor (pEH161). Described as above. As for the experimental part: as §2
Assay [29] has as its system PhgR/P_H16_RS05530 phenylglyoxylate biosensor (pEH155). The description is as above. Here is the method: as §2
For assay [30], the system named is SauR/P_H16_RS13695 sulfonatoacetate biosensor (pEH157). Described as above. As for the experimental part:
as §2

The subject of assay [31] is TtdR/P_H16_RS10665 tartrate biosensor (pEH083). Described as above. As for the experimental part: as §2
Assay [32] has as its system XdhR/P_H16_RS05055 xanthine biosensor (pEH154). The assay is described as above. Here is the method: as §2
The subject of assay [33] is heterologous L-rhamnose-inducible system. The assay is described as above. Here is the method: as §2
In assay [34] the test system is heterologous acrylate-inducible system. The assay is described as above. As for the experimental part: as §2
Assay [35] concerns heterologous cumate-inducible system. The description is as above. Here is the method:
as §2

Assay [36] has as its system heterologous itaconate-inducible system. The description is as above. Here is the method:
as §2

The test system of assay [37] is AraC/P_araBAD L-arabinose biosensor (pEH176). The assay is described as above. As for the experimental part: as §2

Consider eight compounds from the supplement of paper PMC7057948, “A genome-wide approach for identification and characterisation of metabolite-inducible systems” (Nature Communications, 2020).

Structures are written as SMILES.
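Wherever relative induction of RFP reporter vs primary effector (background-corrected) is given: RFP excited at 585 nm with emission read at 620 nm, culture medium blanks subtracted from fluorescence and absorbance prior to normalisation.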

For the compound `C[C@@H](O)C(=O)O` [D-lactate], the “relative induction of RFP reporter” value was -2.25% in assay [1]; -0.0311% in [2]; -0.0413% in assay [3]; -1.67% in [4]; -2.02% in [5]; -0.134% in assay [6]. In addition, the “relative induction of RFP reporter” value in [7] was 0.0968%; in assay [8], -0.00031%; in [9], -0.533%; in assay [10], -0.113%; in [11] it was -0.587%; in assay [12], -0.462%. Further, the “relative induction of RFP reporter” value was 0.0141% in assay [13]; 0.347% in assay [14]; -0.947% in [15]; 0.0109% in [16]; -0.802% in assay [17]; -1.93% in [18]. The “relative induction of RFP reporter” value in [19] was determined as 0.366%.

Regarding `OC1OC[C@H](O)[C@H](O)[C@H]1O` (mixture of isomers) [L-arabinose], the “relative induction of RFP reporter” value was -0.298% in [20]; -0.67% in assay [21]; -0.0174% in assay [22]; -1.73% in [23]; -0.944% in [24]; 0.0304% in assay [25]. The “relative induction of RFP reporter” value in assay [26] is -0.0109%; in [27], -0.0273%; in [28] it was -0.0772%; in assay [29] it was -0.169%; in assay [30], -0.00743%; in assay [31], -0.392%. For the same compound, the “relative induction of RFP reporter” value in assay [32] is -0.221%; in [33], 0.00935%; in assay [34] it was -0.681%; in assay [35], -0.337%; in [36], 0.00235%.

As to `O=C(O)c1cccnc1` [nicotinate], the “relative induction of RFP reporter” value in [1] was -2.26%; in [2], 0.00152%; in assay [3], 1.95%; in [4], 113%; in [5] it was -1.65%; in assay [6], 0.0215%. The “relative induction of RFP reporter” value in [7] is -0.289%; in [8], 0.0131%; in assay [9] it was -0.669%; in assay [10], -0.0619%; in assay [11] it was -0.587%; in [12], -0.498%. Moreover, the “relative induction of RFP reporter” value is 0.0909% in assay [13]; -0.44% in [14]; 0.0721% in [15]; 0.0144% in assay [16]; -1.31% in [17]; -1.49% in assay [18]. Moreover, the “relative induction of RFP reporter” value in assay [19] worked out at 0.0778%.

Turning to `O=C(O)c1ccc(O)c(O)c1` [3,4-dihydroxybenzoate], the “relative induction of RFP reporter” value in [20] is -0.382%; in assay [37], -0.0224%; in [21], -0.555%; in assay [22], -0.0316%; in assay [23], 8.18%; in [24], -1.96%. For the same compound, the “relative induction of RFP reporter” value in [25] was -0.149%; in assay [26], 0.0143%; in [27], -1.27%; in [29], -0.535%; in assay [30], 0.0892%; in assay [31] it was -0.148%. For the same compound, the “relative induction of RFP reporter” value in [32] was -0.547%; in assay [33], 0.0186%; in assay [34], -0.891%; in assay [35], -0.667%; in assay [36] it was 0.251%.

Regarding `N[C@@H](Cc1ccc(O)cc1)C(=O)O` [L-tyrosine], the “relative induction of RFP reporter” value in assay [20] is -2.55%; in assay [37], 0.00497%; in [21] it was 0.136%; in assay [22], -0.0654%; in [23] it was -2.95%; in assay [24], -2.3%. Also, the “relative induction of RFP reporter” value in [26] was 0.00647%; in [27], -1.24%; in assay [28], 0.392%; in assay [29] it was -0.239%; in assay [30], 0.00275%; in assay [31], 1.67%. Further, the “relative induction of RFP reporter” value in [32] is -1.38%; in assay [33], 0.00824%; in assay [34], -2.03%; in [35], -2.72%; in assay [36], 0.264%.

As for `Cn1cnc2c1c(=O)[nH]c(=O)n2C` [theobromine], the “relative induction of RFP reporter” value was 0.603% in [1]; 0.0327% in [2]; 0.0104% in assay [3]; 3.33% in [4]; -2.07% in [5]; 0.0941% in assay [6]. For the same compound, the “relative induction of RFP reporter” value in assay [7] was 1.51%; in [8] it was 0.0192%; in assay [9], 0.977%; in assay [10] it was -0.0479%; in assay [11], 0.316%; in assay [12], 1.05%. In addition, the “relative induction of RFP reporter” value was -0.00533% in assay [13]; 0.646% in [14]; 0.45% in assay [15]; 0.0324% in assay [16]; -0.957% in [17]; 0.453% in assay [18]. Moreover, the “relative induction of RFP reporter” value in [19] stood at 0.597%.

For `O=C(O)CS(=O)(=O)O` [sulfonatoacetate], the “relative induction of RFP reporter” value was 0.846% in assay [20]; 0.0162% in assay [37]; -0.423% in [21]; -0.0067% in [22]; -4.35% in [23]; -1.11% in assay [24]. The “relative induction of RFP reporter” value in [25] was -0.143%; in assay [26], -0.0115%; in [27] it was -0.372%; in assay [28], -0.165%; in assay [29] it was -0.406%; in assay [31] it was 0.749%. In addition, the “relative induction of RFP reporter” value in [32] is -0.434%; in [33] it was 0.0242%; in assay [34], -0.561%; in [35], 0.916%; in [36], 0.693%.

Regarding `C=C(CC(=O)O)C(=O)O` [itaconate], the “relative induction of RFP reporter” value in assay [20] was 7.98%; in assay [37], -0.0132%; in assay [21], -0.216%; in assay [22], -0.0396%; in assay [23], -5.89%; in [24], -1.61%. Also, the “relative induction of RFP reporter” value in [25] is -0.159%; in assay [26] it was 0.0104%; in assay [27], -0.257%; in assay [28] it was -0.0579%; in [29], -0.453%; in assay [30], 0.0423%. The “relative induction of RFP reporter” value in [31] is -0.0311%; in assay [32] it was -0.326%; in assay [33] it was 0.00546%; in assay [34], -0.778%; in assay [35], -0.202%.
